Measurements taken from PubChem BioAssay (Tox21).
“And” between values parts separate entries of the source, which are not always exact repeats. Identical values can stand only once. Inconclusive results are not listed. The source made the active and inactive calls. Calls come from the whole dose curve; as a rule, active = well fitted curve in the direction sought with a large enough effect in the repeat runs; inconclusive = weak or mixed curves; inactive = no such curve, though single readings can be large; an effect the other way counts as inactive or inconclusive.

Assays:
[1] = qHTS RealTime-Glo MT Cell Viability Assay in HepG2 cells - 8 hour (AID 1224873); note: nearly all actives have a fitted effect of over 55% in size; note: potency is the fitted concentration of half-maximal effect
Summary of the method: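 Real-time viability: cells seeded at 600 per well together with NanoLuc and cell-permeant prosubstrate, compounds added after 5 h incubation. Luminescence tracked at 0, 8, 16, 24, 32 and 40 h of exposure.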

[2] = qHTS RealTime-Glo MT Cell Viability Assay in HEK293 cells - 40 hour (AID 1224874); details: RealTime-Glo luminescence; max response: stronger effect = lower value; note: nearly all actives have a fitted effect of over 50% in size; note: potency is the fitted concentration of half-maximal effect; for max response: % is set by controls: 0 for no effect and ±100 for the full control effect
Summary of the method: (§1)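 Tox21 screen in HEK293 using RealTime-Glo MT chemistry, with cells and reagent co-dispensed. Luminescence proportional to viable cell number was captured at intervals during 40 h compound exposure at 37 C.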

[3] = A CellTox Green Cytotoxicity Assay to monitor cytotoxicity in HEK293 cells - 24 hour (AID 1224875); note: nearly all actives have a fitted effect of over 45% in size; note: potency is the fitted concentration of half-maximal effect
Summary of the method: (§2)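 Seeding of HEK293 cells together with cytotoxicity dye preceded a 5 h incubation at 37 C/5% CO2. Test compounds in DMSO were then added and fluorescence monitored across 40 h.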

[4] = A CellTox Green Cytotoxicity Assay to monitor cytotoxicity in HepG2 cells - 16 hour (AID 1224876); note: nearly all actives have a fitted effect of over 45% in size; note: potency is the fitted concentration of half-maximal effect
Summary of the method: (§3)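 Nonlytic assay: viable cells exclude the dye, so fluorescence scales with cell death. HepG2 at 600 cells/well, compounds added after 5 h, signal read across 40 h.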

[5] = A CellTox Green Cytotoxicity Assay to monitor cytotoxicity in HepG2 cells - 24 hour (AID 1224878); note: nearly all actives have a fitted effect of over 45% in size; note: potency is the fitted concentration of half-maximal effect; for Cytotoxicity: % is set by controls: 0 for no effect and ±100 for the full control effect
Summary of the method: as §3

[6] = A CellTox Green Cytotoxicity Assay to monitor cytotoxicity in HepG2 cells - 40 hour (AID 1224879); note: nearly all actives have a fitted effect of over 40% in size; note: potency is the fitted concentration of half-maximal effect
Summary of the method: as §3

[7] = qHTS RealTime-Glo MT Cell Viability Assay in HEK293 cells - 0 hour (AID 1224880); note: top concentration of the series differs between compounds; % is set by controls: 0 for no effect and ±100 for the full control effect; nearly all actives have a fitted effect of over 45% in size
Summary of the method: as §1

[8] = A CellTox Green Cytotoxicity Assay to monitor cytotoxicity in HEK293 cells - 32 hour (AID 1224881); note: nearly all actives have a fitted effect of over 40% in size; note: potency is the fitted concentration of half-maximal effect
Summary of the method: as §2

[9] = A CellTox Green Cytotoxicity Assay to monitor cytotoxicity in HepG2 cells - 0 hour (AID 1224882); note: % is set by controls: 0 for no effect and ±100 for the full control effect; nearly all actives have a fitted effect of over 35% in size
Summary of the method: as §3

[10] = A CellTox Green Cytotoxicity Assay to monitor cytotoxicity in HepG2 cells - 32 hour (AID 1224883); note: nearly all actives have a fitted effect of over 50% in size; note: potency is the fitted concentration of half-maximal effect
Summary of the method: as §3

[11] = A CellTox Green Cytotoxicity Assay to monitor cytotoxicity in HEK293 cells - 8 hour (AID 1224884); note: % is set by controls: 0 for no effect and ±100 for the full control effect; nearly all actives have a fitted effect of over 35% in size
Summary of the method: as §2

[12] = qHTS RealTime-Glo MT Cell Viability Assay in HepG2 cells - 16 hour (AID 1224885); note: nearly all actives have a fitted effect of over 50% in size; note: potency is the fitted concentration of half-maximal effect
Summary of the method: (§4)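 Compound treatment began 5 h after plating HepG2 cells (600/well) with NanoLuc luciferase and prosubstrate. Plates stayed at 37 C for 40 h; luminescence was captured at six time points, 0 h through 40 h.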

[13] = qHTS RealTime-Glo MT Cell Viability Assay in HEK293 cells - 24 hour (AID 1224886); note: nearly all actives have a fitted effect of over 50% in size; note: potency is the fitted concentration of half-maximal effect
Summary of the method: (§5)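 Quantitative high-throughput screen of the Tox21 10K library in HEK293: cells and RealTime-Glo reagents plated together, compound added at 5 h, luminescence monitored through 40 h at 37 C.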

[14] = A CellTox Green Cytotoxicity Assay to monitor cytotoxicity in HEK293 cells - 16 hour (AID 1224888); note: nearly all actives have a fitted effect of over 35% in size; note: potency is the fitted concentration of half-maximal effect
Summary of the method: as §2

[15] = qHTS RealTime-Glo MT Cell Viability Assay in HepG2 cells - 0 hour (AID 1224889)
Summary of the method: as §4

[16] = A CellTox Green Cytotoxicity Assay to monitor cytotoxicity in HepG2 cells - 8 hour (AID 1224890); note: nearly all actives have a fitted effect of over 45% in size; note: potency is the fitted concentration of half-maximal effect
Summary of the method: as §3

[17] = qHTS assay to identify small molecule antagonists of the estrogen receptor alpha (ER-alpha) signaling pathway using the BG1 cell line in the presence of 0.1 nM 17-beta-estradiol - cell viability counter screen (AID 1259241); note: nearly all actives have a fitted effect of over 40% in size; note: potency is the fitted concentration of half-maximal effect
Summary of the method: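 Measures cytotoxicity alongside the ER-alpha antagonist readout: VM7Luc4E2 cells, charcoal-stripped serum, 0.1 nM 17beta-estradiol final, 22 hr compound incubation at 37C, CellTiter-Fluor fluorescence.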

[18] = qHTS RealTime-Glo MT Cell Viability Assay in HepG2 cells - 32 hour (AID 1224877); note: nearly all actives have a fitted effect of over 55% in size; note: potency is the fitted concentration of half-maximal effect
Summary of the method: as §4

[19] = qHTS RealTime-Glo MT Cell Viability Assay in HEK293 cells - 8 hour (AID 1224887); note: nearly all actives have a fitted effect of over 50% in size; note: potency is the fitted concentration of half-maximal effect
Summary of the method: as §1

[20] = qHTS RealTime-Glo MT Cell Viability Assay in HEK293 cells - 16 hour (AID 1224872)
Summary of the method: as §5

CC(C)N(C(=O)SC/C(Cl)=C/Cl)C(C)C
inactive: Potency [1] | max response [2] -22.2% | Potency [3] | Potency [4] | Potency [5] | Potency [6] | Potency [7] | Potency [9] | Potency [10] | Potency [11] | Potency [12] | Potency [13] | Potency [14] | Potency [15] | Potency [16] | Potency [17]
active: Potency [8] 39.2 µM

O=[N+]([O-])c1ccccc1-c1ccccc1
inactive: Potency [1] | max response [2] 4.62% | Potency [3] | Potency [4] | Potency [18] | Potency [5] | Potency [6] | Potency [7] | Potency [8] | Potency [9] | Potency [10] | Potency [11] | Potency [12] | Potency [13] | Potency [19] | Potency [14] | Potency [15] | Potency [16] | Potency [17]

O=[N+]([O-])c1ccc(Cl)c(Cl)c1Cl
active: Potency [3] 24.2 µM
inactive: Potency [1] | max response [2] -8.94% | Potency [4] | Potency [5] | Potency [6] | Potency [7] | Potency [9] | Potency [10] | Potency [11] | Potency [12] | Potency [13] | Potency [19] | Potency [15] | Potency [16] | Potency [17]

CC(O)C(=O)[O][Hg][c]1ccccc1 (centres undefined)
inactive: Potency [7] | Potency [9]
active: Potency [1] 2.19 µM | Potency [2] 0.977 µM | Potency [3] 21.9 µM | Potency [4] 2.75 µM | Potency [5] 2.45 µM | Potency [6] 1.95 µM | Potency [8] 3.09 µM | Potency [10] 2.19 µM | Potency [12] 2.19 µM | Potency [13] 0.977 µM | Potency [19] 1.55 µM | Potency [14] 24.5 µM | Potency [16] 2.75 µM | Potency [17] 12.2 µM

O=C1C2(Cl)C3(Cl)C4(Cl)C(Cl)(Cl)C5(Cl)C3(Cl)C1(Cl)C5(Cl)C24Cl (centres undefined)
inactive: Potency [7] | Potency [9] | Potency [15] | Potency [17]
active: Potency [1] 42.9 µM and 46.9 µM | Potency [2] 13.6 µM and 37.3 µM | Potency [3] 38.3 µM and 52.6 µM | Potency [4] 24.1 µM and 41.8 µM | Potency [18] 48.2 µM and 46.9 µM | Potency [5] 48.2 µM and 41.8 µM | Potency [6] 21.5 µM and 37.3 µM | Potency [8] 38.3 µM and 52.6 µM | Potency [10] 24.1 µM and 41.8 µM | Potency [12] 48.2 µM and 46.9 µM | Potency [13] 17.1 µM and 41.8 µM | Potency [19] 34.1 µM and 46.9 µM | Potency [16] 21.5 µM and 41.8 µM

CC(C)Br
inactive: Potency [1] | max response [2] -13.8% | Potency [3] | Potency [4] | Potency [18] | Potency [5] | Potency [6] | Potency [7] | Potency [8] | Potency [9] | Potency [10] | Potency [11] | Potency [12] | Potency [13] | Potency [16] | Potency [17]

O=P(Cl)(Cl)Cl
inactive: Potency [1] | max response [2] 0.904% | Potency [3] | Potency [4] | Potency [18] | Potency [6] | Potency [7] | Potency [8] | Potency [9] | Potency [11] | Potency [12] | Potency [13] | Potency [19] | Potency [14] | Potency [15] | Potency [16] | Potency [17]

CCC(C)Nc1c([N+](=O)[O-])cc(C(C)(C)C)cc1[N+](=O)[O-] (centres undefined)
inactive: Potency [1] | max response [2] -8.53% | Potency [3] | Potency [4] | Potency [18] | Potency [5] | Potency [6] | Potency [7] | Potency [8] | Potency [9] | Potency [10] | Potency [11] | Potency [12] | Potency [13] | Potency [14] | Potency [15] | Potency [16] | Potency [17]

Brc1ccc(Oc2ccc(Br)cc2Br)c(Br)c1
inactive: Potency [1] | Potency [3] | Potency [4] | Potency [18] | Potency [5] | Potency [6] | Potency [7] | Potency [8] | Potency [9] | Potency [10] | Potency [11] | Potency [12] | Potency [14] | Potency [15] | Potency [16]
active: Potency [2] 49 µM | Potency [13] 49 µM

CO/N=C(\C(=O)OC)c1ccccc1CO/N=C(\C)c1cccc(C(F)(F)F)c1
inactive: Potency [1] | Potency [3] | Potency [4] | Potency [18] | Potency [5] | Potency [6] | Potency [7] | Potency [8] | Potency [9] | Potency [10] | Potency [12] | Potency [14] | Potency [15] | Potency [16]
active: Potency [2] 6.16 µM

Cc1cc2c3c(c1)C(c1ccccc1)=N[C@@H](NC(=O)c1ccncc1)C(=O)N3CC2
inactive: Potency [1] | max response [2] -16.5% | Potency [3] | Potency [4] | Potency [18] | Potency [5] | Potency [6] | Potency [7] | Potency [8] | Potency [9] | Potency [10] | Potency [12] | Potency [13] | Potency [19] | Potency [14] | Potency [16] | Potency [17]

O=C(NC(=O)c1c(F)cccc1F)Nc1ccc(Oc2ccc(C(F)(F)F)cc2Cl)cc1F
active: Potency [2] 43.6 µM | Potency [13] 24.5 µM
inactive: Potency [1] | Potency [3] | Potency [4] | Potency [18] | Potency [5] | Potency [6] | Potency [7] | Potency [8] | Potency [10] | Potency [11] | Potency [12] | Potency [14] | Potency [15] | Potency [16]

c1ccc(Nc2ccc(Nc3ccccc3)cc2)cc1
inactive: Potency [18] | Potency [5] | Potency [6] | Potency [9] | Potency [10] | Potency [12] | Potency [15] | Potency [16] | Potency [17]
active: Potency [20] 19.4 µM | Potency [2] 19.4 µM | Potency [13] 21.8 µM | Potency [19] 15.4 µM
